Reference: PubChem BioAssay (NCI)
Compounds without any hit were thinned out: in the full panel of roughly 83,000, 20% have a hit.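 The test compound was applied at a single concentration to cells in 96-well plates for 48 hours, and percent growth was recorded.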 Activity calls are given as the source filed them. Rule for the calls: active = growth percent below 10; inactive = the rest.

System: HT29 colon
Assay: NCI-60 one-dose screen, 48 h (100 = growth as untreated, 0 = no growth, -100 = all killed)
Details: 10 µM unless noted

Structure (SMILES)	growth
Cc1csc(/N=C(N)/N=C(\N)c2cccc(C#N)c2)n1	62.4% (inactive)
Clc1cccc(/C=N/Nc2nc(N/N=C/c3cccc(Cl)c3)nc(N3CCCCC3)n2)c1	85.6% (inactive)
O=C1[C@H]2Cc3c([nH]c4ccccc34)[C@H](c3ccc(Br)cc3)N2C(=O)CN1C1CCN(CC2CCCCC2)CC1	11% (inactive)
Cc1[nH]c(C(=O)Nc2ccc(C(=O)NCC3CCNCC3)cc2OC(C)C)c(Cl)c1Cl	40.6% (inactive)
CCN(CC)S(=O)(=O)c1ccc(-c2nc(C(Cl)Cl)nc3cc(-c4ccc(F)cc4)nn23)cc1	4.77% (active)
C/C(=N/N)c1nnn(-c2ccc(Br)cc2)c1C	106% (inactive)
CC1=C(C)C(=O)C(Nc2cccc(C)c2)=C(Br)C1=O	105% (inactive)
Cc1ccc(C(=O)Nc2ccc(CNCCN3CCNCC3)c(C(F)(F)F)c2)cc1C#Cc1cnc2cccnn12	5.76% (active)

System: SNB-75 CNS
Assay: as above
Details: 10 µM unless noted

Structure (SMILES)	growth
C#C[C@]1(O)CC[C@H]2[C@@H]3CC=C4c5sc(Nc6cc(C)cc(C)c6)nc5CC[C@]4(C)[C@H]3CC[C@@]21C	10.2% (inactive)
CCCC[n+]1ccc(SCC(=O)n2ccc3ccccc32)c2ccccc21	92.7% (inactive)
CC(C)(C)c1cc(NC(=O)Nc2ccc(-c3cn4c5c(sc4n3)CCc3cn(CCCN4CCCCC4)cc3-5)cc2)no1	39.5% (inactive)
CCCCCCNC(=O)Oc1ccc(/C(=C(/C)c2ccc(OC)cc2)c2ccc(OCCN3CCCCCC3)cc2)cc1	76.8% (inactive)
Cn1cc(-c2cc3ncnc(Nc4ccc(CC(=O)Nc5nc(C(C)(C)C)cs5)cc4)c3s2)cn1	50.9% (inactive)
O=C(CCCCCC/C=C\c1csc(Br)n1)NO	64.8% (inactive)
COc1ccc(C(=O)c2c(N)c(C#N)cn2-c2ccc(Cl)cc2Cl)cc1	91% (inactive)
Cc1ccc2c(n1)C(=O)C(Cl)=C(Nc1cccc(C(F)(F)F)c1)C2=O	109% (inactive)
O=C1[C@H]2Cc3c([nH]c4ccccc34)[C@H](c3ccc(Cl)cc3)N2C(=O)CN1C1CCN(CC2CCCCC2)CC1	41.4% (inactive)
COc1ccc(/C=N/NC(=O)c2c(N)nn(C)c2Nc2ccccc2)cc1	35.1% (inactive)
Fc1ccc2nc(-c3cnn4cccnc34)sc2c1	68.5% (inactive)
O=C(/C=C/c1cccc(F)c1)c1cccc(OCCCCOc2cccc(C(=O)/C=C/c3cccc(F)c3)c2)c1	102% (inactive)
O=C(COc1ccc(/C=C2\C(=O)Nc3ccc(Cl)cc32)cc1)Nc1ccc(Cl)cc1	78.9% (inactive)
O=C(Nc1cccc(Cl)c1)Nc1nc2cc([N+](=O)[O-])ccc2o1	72.9% (inactive)
COc1ccc(NC(=O)CCCCCCNC(=O)C(O)(O)C(F)(F)F)cc1	60.2% (inactive)
CC(=O)N(O)CCCCCNC(=O)CCC(=O)N(O)CCCCCNC(=O)CCC(=O)N(O)CCCCCN(CCCCCCCCCC[P+](c1ccccc1)(c1ccccc1)c1ccccc1)CCCCCCCCCC[P+](c1ccccc1)(c1ccccc1)c1ccccc1	-11% (active)
Cc1cc(Br)ccc1-n1cc(C#N)c(N)c1C(=O)c1ccc(Br)cc1	95.6% (inactive)
CN(C)S(=O)(=O)c1ccc(-c2nc(C(Cl)Cl)nc3cc(-c4ccccc4)nn23)cc1	84.7% (inactive)
CN1CCN(c2ccc(Nc3nc(NCCNC(=O)c4ccc(F)cc4)c4sccc4n3)cc2)CC1	91.5% (inactive)
O=[N+]([O-])c1ccc(NC(=S)NNC(=S)Nc2ccc(Br)cc2)cc1	121% (inactive)

Structure (SMILES)	growth
C/C(=N\NC(=O)/C=C/CC(=O)O)c1nnn(-c2ccc([N+](=O)[O-])cc2)c1C	97.6% (inactive)
CN1CCN(c2ccc(Nc3nc(NCCCNS(=O)(=O)c4ccc(F)cc4)c4sccc4n3)cc2)CC1	78.5% (inactive)
N#CC1=C2NCCCNc3oc(nc3C#N)Cc3ccccc3CC(=N1)O2	92% (inactive)
COc1ccccc1/C=C1\Oc2ccc(O)c(O)c2C1=O	82.6% (inactive)
COc1ccc(NC2=C(Br)C(=O)C(C)=C(C)C2=O)cc1OC	77.1% (inactive)
O=C(Nc1ccc(N=Cc2c(O)[nH]c3ccccc23)cc1)Nc1ccc(S(=O)(=O)Nc2ncccn2)cc1	99% (inactive)
NC(=O)c1c(NC(=O)c2ccc(C(F)(F)F)cc2)sc2c1CCC(=O)C2	-7.54% (active)
O=C(/C=C/c1cccc(Br)c1)c1cccc(OCCCCOc2cccc(C(=O)/C=C/c3cccc(Br)c3)c2)c1	96.8% (inactive)
O=C(CCCCCCNC(=O)c1csc(Br)n1)NO	19.4% (inactive)
CC1CC(=O)C2=C(C1)Nc1ccc(Br)cc1CC2c1c[nH]c2ccc(Br)cc12 (stereo not drawn)	-7.47% (active)
C#CCN(C)CCCOc1ccc(NCc2ccc(C(=O)NO)cc2)cc1Cl	10.4% (inactive)
CC(=O)Nc1nc(C)c(-c2csc(Nc3ccccc3)n2)s1	38.3% (inactive)
Cc1csc(/N=C(N)/N=C(\N)c2cccc(C#N)c2)n1	59.5% (inactive)
Clc1cccc(/C=N/Nc2nc(N/N=C/c3cccc(Cl)c3)nc(N3CCCCC3)n2)c1	102% (inactive)
O=C1[C@H]2Cc3c([nH]c4ccccc34)[C@H](c3ccc(Br)cc3)N2C(=O)CN1C1CCN(CC2CCCCC2)CC1	52.6% (inactive)
Cc1[nH]c(C(=O)Nc2ccc(C(=O)NCC3CCNCC3)cc2OC(C)C)c(Cl)c1Cl	44.8% (inactive)
CCN(CC)S(=O)(=O)c1ccc(-c2nc(C(Cl)Cl)nc3cc(-c4ccc(F)cc4)nn23)cc1	56.5% (inactive)
C/C(=N/N)c1nnn(-c2ccc(Br)cc2)c1C	98.1% (inactive)
CC1=C(C)C(=O)C(Nc2cccc(C)c2)=C(Br)C1=O	67.7% (inactive)
Cc1ccc(C(=O)Nc2ccc(CNCCN3CCNCC3)c(C(F)(F)F)c2)cc1C#Cc1cnc2cccnn12	42.5% (inactive)
